Data as given in PubChem BioAssay (Tox21).
Results filed as inconclusive are left out. Activity calls are given as the source filed them. Calls follow the shape of the dose curve; as a rule, active = well fitted activation curve with a large enough effect in the repeat runs; inconclusive = weak or mixed curves; inactive = no such curve, though single readings can be large or run the other way.

target: Nuclear receptor subfamily 1 group I member 2 (Homo sapiens) (UniProt O75469); test: Human pregnane X receptor (PXR) small molecule agonists, qHTS assay (AID 1346982); conditions: PXR-Luc HepG2, CYP3A4 luciferase reporter, 24 h; series mostly up to 92.4 µM; also: nearly all actives have a fitted effect of over 35% in size
Sequence (O75469 whole entry, looked up): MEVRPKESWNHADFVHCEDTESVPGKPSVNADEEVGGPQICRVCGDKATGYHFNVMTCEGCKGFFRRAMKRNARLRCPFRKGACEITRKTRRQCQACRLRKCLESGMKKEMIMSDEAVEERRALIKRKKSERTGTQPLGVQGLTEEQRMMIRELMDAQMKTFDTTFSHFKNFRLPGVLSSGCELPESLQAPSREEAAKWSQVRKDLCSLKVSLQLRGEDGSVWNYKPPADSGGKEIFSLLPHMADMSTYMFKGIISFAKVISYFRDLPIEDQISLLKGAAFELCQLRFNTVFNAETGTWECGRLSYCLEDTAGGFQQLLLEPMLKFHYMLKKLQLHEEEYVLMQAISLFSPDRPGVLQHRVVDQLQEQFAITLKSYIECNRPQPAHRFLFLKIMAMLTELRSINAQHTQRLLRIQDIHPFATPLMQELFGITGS
Method in brief: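 PXR-Luc HepG2 reporter cells (CYP3A4-driven luciferase) in 5% charcoal-stripped FBS medium, plated 5 h before compound addition, then treated 24 h at 37C. Luciferase read by ONE-Glo luminescence after 30 min at room temperature.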
Potency is read from the fitted curve at half-maximal effect.

Row | Compound | Potency
1 | C[C@@H]1CC2=CC(=O)CC[C@@H]2[C@H]2CC[C@@]3(C)[C@@H](CC[C@]3(C)O)[C@@H]21 | inactive
2 | CC(Cc1ccc2c(c1)OCO2)NO (stereo unspecified) | inactive
3 | CCO/N=C(\CC)C1=C(O)CC(c2c(C)cc(C)cc2C)CC1=O (stereo unspecified) | 30.6 µM (active)
4 | COP(=S)(OC)Oc1ccc([N+](=O)[O-])c(C)c1 | inactive
5 | COP(=S)(OC)Oc1nc(Cl)c(Cl)cc1Cl | inactive
6 | CC[C@]1(O)CC[C@H]2[C@@H]3CCC4=CCCC[C@@H]4[C@H]3CC[C@@]21C | 23.7 µM (active)
7 | c1ccc2c(c1)cc1ccc3cccc4ccc2c1c34 | 5.55 µM (active)
8 | CCOP(=S)(OCC)SC(CCl)N1C(=O)c2ccccc2C1=O (stereo unspecified) | 4.33 µM (active)
9 | Fc1ccc(C(OCCN2CCN(CCCc3ccccc3)CC2)c2ccc(F)cc2)cc1 | inactive
10 | COC(=O)c1cc(Oc2ccc(Cl)cc2Cl)ccc1[N+](=O)[O-] | 54.5 µM (active)
11 | CC(C)=CC1C(C(=O)OC(C#N)c2cccc(Oc3ccccc3)c2)C1(C)C (stereo unspecified) | 17.2 µM (active)
12 | N#Cc1c2ccccc2cc2ccccc12 | 27.3 µM (active)
13 | Clc1ccc(C(Cl)(Cl)Cl)cc1Cl | 30 µM (active)
14 | O=C(N[C@@H]1N=C(c2ccccc2F)c2cccc3c2N(CC3)C1=O)c1cc2ccccc2[nH]1 | 10.6 µM (active)
15 | CCN1CCC2(CC1)COc1cc3c(cc12)N(C(=O)c1ccc(-c2ccc(-c4nnc(C)o4)cc2C)cc1)CC3 | 3.99 µM (active)
16 | CC1(C)C(C=C(Cl)Cl)C1C(=O)OC(C#N)c1ccc(F)c(Oc2ccccc2)c1 (stereo unspecified) | inactive
